# Bioassay records (PubChem)
# Only some compounds are listed: those with a hit (about 11% of all), similar ones and a draw of the others.
# IMPase cell inh = qHTS Assay for Identifying the Cell-Membrane Permeable IMPase Inhibitors | Inositol monophosphatase 1 (Rattus norvegicus), P97697 | CHO-M1 cells, IP1 accumulation, HTRF TR-FRET ratio | inhibition (IP1 accumulation), % at 46.1 µM | 120,000 tested, under 10 active | AID 901, 2007; active = well fitted curve in the direction sought with a large enough effect in the signal ratio, not every such curve was filed as active; inconclusive = small, poorly fitted or top-dose-only effect, or a change in a side signal; inactive = no such curve, though single readings can be large or run the other way; the % refers to the signal ratio;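 also: cells stimulated with carbachol in lithium chloride buffer; plate controls were DMSO basal wells for no effect and reference inhibitor wells for full effect; higher means more IMPase inhibition seen as more IP1 and lower FRET ratio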
#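 Elevated IP1 in lysates lowers TR-FRET signal (665/620 ratio and 620 channel reported). Cells were CHO-M1, given carbachol (50 uM as added) plus 50mM LiCl, pH 7.4, 30 min, 37C; compounds titrated up to 46 uM; AC50 by Hill equation.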
# ALOX12 inhib = qHTS Assay for Inhibitors of 12-hLO (12-human lipoxygenase); Polyunsaturated fatty acid lipoxygenase ALOX12 (Homo sapiens), P18054; purified 12-hLO, xylenol orange hydroperoxide absorbance; Potency, µM (top dose mostly 57.1 µM), without a hit: at the highest dose activity change, negative = inhibition, most hits filed as inhibitors; 150,000 tested, 0.12% active; active = well fitted curve in the direction sought with a large enough effect; inconclusive = small, poorly fitted or top-dose-only effect, or another doubt; inactive = no such curve, though single readings can be large; an effect the other way counts as inactive or inconclusive; also: potency is read from the fitted curve at half-maximal effect; nearly all actives have a fitted effect of over 55% in size
#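 150 nM 12hLO, 25 mM Hepes pH 7.0 + 0.01% Triton X-100; cpd preinc 15 min RT; 40 uM arachidonic acid, 30 min RT; Fe-XO 30 min; A573/A405 ratio as read-out.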
# ALDH1A1 inh = qHTS Assay for Inhibitors of Aldehyde Dehydrogenase 1 (ALDH1A1); Aldehyde dehydrogenase 1A1 (Homo sapiens), P00352; Purified ALDH1A1, NADH fluorescence, propionaldehyde substrate; 220,000 tested, 7.3% active; Potency, µM (highest dose often 75.3 µM), inactives show at the top dose activity, negative = inhibition, usual class: inhibitors;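 also: potency is read from the fitted curve at half-maximal effect; plate controls were no enzyme wells and a reference inhibitor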
# Target sequence (P00352 whole entry, looked up): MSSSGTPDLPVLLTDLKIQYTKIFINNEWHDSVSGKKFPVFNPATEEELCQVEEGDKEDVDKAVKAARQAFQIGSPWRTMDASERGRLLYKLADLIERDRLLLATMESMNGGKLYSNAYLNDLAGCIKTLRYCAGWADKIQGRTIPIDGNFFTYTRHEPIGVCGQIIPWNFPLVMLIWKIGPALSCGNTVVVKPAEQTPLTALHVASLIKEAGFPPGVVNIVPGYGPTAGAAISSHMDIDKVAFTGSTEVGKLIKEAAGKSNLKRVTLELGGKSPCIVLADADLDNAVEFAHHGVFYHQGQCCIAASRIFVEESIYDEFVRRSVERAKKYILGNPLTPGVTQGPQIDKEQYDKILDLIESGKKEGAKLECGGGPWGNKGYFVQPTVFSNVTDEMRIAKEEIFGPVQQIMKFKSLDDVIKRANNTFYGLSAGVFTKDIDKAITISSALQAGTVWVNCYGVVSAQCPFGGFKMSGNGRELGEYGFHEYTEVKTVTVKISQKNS
# HPGD block = qHTS Assay for Inhibitors of HPGD (15-Hydroxyprostaglandin Dehydrogenase) | purified HPGD, NADH fluorescence kinetic, PGE2 substrate | Potency, µM, for inactives: at the top dose activity change, negative = inhibition, usual class: inhibitors | 15-hydroxyprostaglandin dehydrogenase [NAD(+)] (Homo sapiens), P15428 | AID 894, 2007 | 150,000 tested, 4.3% active; also: potency is read from the fitted curve at half-maximal effect
#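 NADH formation kinetics: reaction with 30 uM PGE2 and 1 mM NAD+ (final), 20 nM enzyme, Tris-HCl pH 8 with Tween 20, after 15 min compound preincubation at room temperature. Fluorescence change, last versus first of five reads.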
# PNC assembly inh = High Content Assay for Compounds that inhibit the Assembly of the Perinucleolar Compartment. activity change (PNC), negative = inhibition, % at 10 µM. AID 2417, 2010. 140,000 tested, 3.1% active. PC3M PTB-GFP, PNC prevalence imaging, 16 h; active compounds read low;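 active = readout at or below -70, meaning at least 70% loss of cells showing the perinucleolar compartment, a nuclear body marking cancer cells; inconclusive = readout between -30 and a set limit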;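 also: plate controls were DMSO wells for no effect and camptothecin positive control wells for full effect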
#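 Read-out is percentage of cells bearing a perinucleolar compartment, from automated 20x imaging of fixed, Hoechst-stained PC3M PTB-GFP cells. Cells were seeded 4 h, then exposed 16 h to compound (23 nl of library stock) in duplicate plates.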
# IMPase Li inh = qHTS Assay for Identifying the Cell-Membrane Permeable IMPase Inhibitors: Potentiation with Lithium | 210,000 tested, 0.35% active | Potency, µM (titrated, usually from 59.4 µM), inactives show at the highest dose activity, negative = IMPase inhibition, most hits filed as inhibitors | CHO-M1 cells, IP1 TR-FRET (IP-One), carbachol + lithium; active = well fitted curve in the direction sought with a large enough effect; inconclusive = small, poorly fitted or top-dose-only effect, or another doubt; inactive = no such curve, though single readings can be large; an effect the other way counts as inactive or inconclusive;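 also: IP1 builds up when IMPase is blocked and the TR-FRET signal falls; potency is read from the fitted curve at half-maximal effect; plate controls were basal vehicle for no effect and high inhibitor control for full effect; nearly all actives have a fitted effect of over 50% in size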
#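 Readout is a homogeneous TR-FRET IP1 immunoassay (Ex 320, Em 665 and 620), where raised cytosolic IP1 lowers signal. Cells were CHO-M1 treated 30 min at 37C with test compounds plus a little lithium; AC50 values came from Hill-equation fitting.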
# Numbers without * were called inactive; ? = inconclusive; nt = no result given; [ ] = remark or other dose. Unless noted, calls follow the shape of the dose curve; as a rule, active = well fitted inhibition curve with a large enough effect (not every such curve was filed as active); inconclusive = small, poorly fitted or top-dose-only effect, or another doubt; inactive = no such curve, though single readings can be large or run the other way. Unless noted, % is scaled to controls: 0 for no effect and ±100 for the full control effect.
SMILES,IMPase cell inh,ALOX12 inhib,ALDH1A1 inh,HPGD block,PNC assembly inh,IMPase Li inh
CC(C)[C@@H](CC(=O)N[C@@H]1CCCC[C@H]1C(=O)N[C@H](CC(=O)N[C@@H](CCC(=O)O)CC(=O)O)Cc1ccccc1)NC(=O)C[C@H](Cc1c[nH]c2ccccc12)NC(=O)[C@@H]1CNCC[C@H]1N,nt,-1.6%,-13.0%,-6.8%,nt,-1.1%
O=C(c1ccco1)N1CCC2(CCCN(Cc3ccccc3)C2)CC1,nt,-3.0%,28.2µM*,-2.3%,nt,33.3%
Cc1ccc2c(c1)C=CC(C#N)N2C(=O)c1ccccc1 (configuration not stated),nt,1.2%,-16.6%,1.8%,-88.2*,13.5%
COc1ccc(S(=O)(=O)NCC2CCCN(C(=O)c3cccs3)C2)cc1 (configuration not stated),nt,nt,1.12µM*,nt,nt,5.0%
CCCc1cc(C(=O)Nc2sc3c(c2C#N)CCC3)no1,7.6,-6.9%,11.2µM*,28.2µM*,39.6,4.6%
COc1cc(C(=S)N2CCCC2)cc(OC)c1OS(=O)(=O)c1ccc(NC(C)=O)cc1,nt,-1.2%,?,22.4µM*,1.9,2.5%
Cc1cc(C)n(CC(=O)N2c3ccccc3Sc3ccc(C(F)(F)F)cc32)n1,nt,-1.3%,6.7%,-18.7%,-113.4*,17.2%
Cc1ccccc1C1CC(=O)Oc2ccc(O)cc21 (configuration not stated),nt,-3.5%[0.00818 µM],20µM*,28.2µM*,nt,1.2%
O=[N+]([O-])c1ccc(N2N=C(c3ccco3)CC2c2ccccc2)cc1 (configuration not stated),9.8,-9.5%,10µM*,-18.6%,91.4,20.8%[38.3 µM]
Cc1cc(C)nc(-n2ncc3c2CC(c2ccccc2)CC3=O)n1 (configuration not stated),nt,7.0%,-23.4%,28.2µM*,16.0,-2.0%
COCC(C)NCc1ccccc1C (configuration not stated),1.8,-6.0%,-11.8%,2.0%,-17.4,2.6%[38.3 µM]
Cc1nc(NCCO)c2nc(-c3ccccc3)n(CCN(C)C)c2n1,nt,0.0%,?,?,nt,-9.1%
COCCn1c(=O)c(-c2cc(F)cc(F)c2)nc2cnc(OCc3ccccc3)nc21,nt,-1.1%,?,-10.5%,nt,9.3%
CCCC(=O)Nc1cccc(-c2nc3ccccc3o2)c1,2.2,0.5%,-8.6%,-23.4%,-106.5*,15.8%[38.3 µM]
BrC(/C=C\c1ccccc1)=N/Nc1nc(N2CCOCC2)nc(N2CCOCC2)n1,nt,nt,-6.2%,nt,nt,10.7%
Cc1sc(NC(=O)c2ccco2)c(CN2CCN(Cc3ccccc3)CC2)c1C,nt,nt,28.2µM*,nt,nt,28.1%
O=C(N/N=C/c1ccc(O)cc1)c1nc(-c2ccccc2)n(-c2ccccc2)n1,nt,-3.3%,2.1%,-6.0%,-100.1*,5.6%
O=C(Cc1cn2ccsc2n1)NCc1ccccc1,-5.5,2.3%,?,?,?,1.8%[38.3 µM]
Cc1ccccc1OCc1nnc(SCC(=O)Nc2ccc3c(c2)oc2ccccc23)n1C,-1.6,-3.6%,14.1µM*,?,?,10.3%[38.3 µM]
Cc1ccn2cc(CSc3ccccc3)nc2c1,4.9,0.9%,4.8%,-11.5%,-111.7*,13.8%[38.3 µM]
COc1ccc(S(=O)(=O)N(CC(=O)Nc2cccc(C(F)(F)F)c2)c2ccc(C)cc2)cc1,7.1,nt,nt,nt,nt,nt
C[C@H](N)c1nnc(SCC(=O)c2ccc(Cl)cc2)o1,5.2,-1.2%,20µM*,-14.0%,-15.7,31.7%[38.3 µM]
Nc1ccc(N(c2ccccc2)c2ccc(N)cc2)cc1,2.6,-28.7%,8.91µM*,-4.5%,48.2,-2.2%[38.3 µM]
CCCCCCCCC1OC1CCCCCCCC(=O)O (configuration not stated),nt,-1.0%,11.3%,-4.2%,nt,9.6%
